Experimental data: PubChem BioAssay AID651812 (National Center for Advancing Translational Sciences (NCATS), 2012)
“And” between values parts separate entries of the source, which are not always exact repeats. Equal values may be shown once. The whole screen tested about 2,100 compounds, of which about 650 (31%) were called active. Roughly 16% stayed inconclusive and do not appear here. Calls come from the whole dose curve; as a rule, active = well fitted inhibition curve with a large enough effect; inconclusive = small, poorly fitted or top-dose-only effect; inactive = flat fitted curve, though single readings scatter. This is one part of the list.

assay: qHTS for inhibitors of Vif-A3G interactions: Cherry picks; settings: HeLa A3G-eYFP + Vif (tagged APOBEC3G with the HIV-1 protein that degrades it), 24 h; Potency: eYFP fluorescence increase; series mostly up to 36.9 µM; activity, negative = fluorescence increase: at the top concentration; note: nearly all actives have a fitted effect of over 80% in size; for activity, negative = fluorescence increase: % of control where 0% means no effect
Method in brief: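 HeLa cells stably expressing A3G-eYFP and Vif, cultured overnight then exposed to compounds at several concentrations for 24 hours at 37 C, 5% CO2; cellular yellow fluorescence (488 nm ex, 500-530 nm em) imaged on Acumen, MG132 positive control.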
Potency is the fitted concentration of half-maximal effect.

Potency, active:
N#C/C(=C\c1ccc(-c2ccc(C(=O)O)cc2)o1)c1nc2ccccc2[nH]1 4.61 µM, CC[n+]1ccccc1/C=C1\Sc2ccc(C)cc2N1C 20.6 µM, CCN(CC)C(=O)c1sc2nc(-c3cccs3)cc(-c3ccc(Cl)cc3)c2c1N 14 µM, CC(C)N1CCc2c(sc(NC(=O)c3ccc(S(=O)(=O)N4CCOCC4)cc3)c2C#N)C1 20.6 µM, CCN(CC)c1ccc2cc(-c3nc(-c4ccc(Cl)cc4Cl)cs3)c(=O)oc2c1 2.91 µM, O=[N+]([O-])c1ccc(N/N=C/c2sc(N3CCOCC3)nc2-c2ccccc2)c(S(=O)(=O)Nc2ccccc2Cl)c1 11.6 µM, COc1ccc(NS(=O)(=O)c2cc([N+](=O)[O-])ccc2N/N=C/c2c(C)[nH]c3ccccc23)cc1 14.6 µM, CN(C)c1ccc(/C=C/c2cc(N(C)C)nc3ccccc23)cc1 13 µM, Oc1cccc(Nc2nc(O)c(/C=C3\C=Nc4ccccc43)s2)c1 23.1 µM, C=CCN1C=CC(=CC=C(C#N)C#N)C=C1 14 µM, O=C(C[n+]1cccc2cc(Cl)ccc21)c1ccc2ccccc2c1 23.1 µM, CCN(CC)c1nc(C=Cc2ccc(N(C)C)cc2)c2nccnc2n1 2.06 µM, Nc1c(C(=O)Nc2ccc(S(=O)(=O)N3CCCC3)cc2)sc2nc3ccc(OC(F)(F)F)cc3cc12 20.6 µM, CCOC(=O)c1c(NC(=O)c2ccc(S(=O)(=O)N3CCC(C)CC3)cc2)sc2c1CCN(C)C2 18.4 µM, CCCCCCc1cc2cc(-c3nnc(-c4ccccc4OC)o3)c(=O)oc2cc1O 3.53 µM, CN(C)c1ccc(/C=C2\Oc3ccc(C#Cc4cccc(N)c4)cc3C2=O)cc1 14 µM, COc1ccc2c(c1)c(/C=C/c1cc[n+](C)cc1)cn2C 1.98 µM, Cc1ccc(CNC(=O)c2ccc3c(c2)NC(=O)C(CS(=O)(=O)Cc2cccc(C)c2)N3)cc1 (stereo not drawn) 20.6 µM, O=[N+]([O-])c1ccc(C2=NN(c3ccccc3)C(c3ccco3)C2)cc1 (stereo not drawn) 1.25 µM, O=CNc1ccc2c3c(cccc13)-c1ccccc1-2 15.8 µM, Clc1ccc(/C=N/NC2=Nc3cccc4cccc2c34)cc1 18.4 µM, Cn1cc(C2=C(c3ccc(Cl)cc3Cl)C(=O)NC2=O)c2ccccc21 13 µM and 18.4 µM, COc1cc(/C=C2/SC(=S)N(CC3CCCO3)C2=O)ccc1O (stereo not drawn) 18.4 µM, COc1ccccc1NS(=O)(=O)c1cc([N+](=O)[O-])ccc1N/N=C/c1c[nH]c2ccccc12 16.4 µM, CCN1C(=S)SC(=O)C1=C1C=C(C)N(Cc2ccco2)C(C)=C1 14 µM, CCn1cc(/C=C/c2cc[n+](C)cc2)c2ccccc21 1.77 µM, Cc1cc(/C=C/c2ccnc3ccccc23)ccc1N(C)C 20.6 µM, NN=C1c2ccccc2C(=O)C1C(=O)C(c1ccccc1)c1ccccc1 (stereo not drawn) 12.5 µM, CN(C)c1ccc(/C=C/c2nc3ccccc3c(=O)n2CCO)cc1 18.4 µM, O=C(Nc1ccccc1-c1nc2ccccc2[nH]1)c1ccc(N2C(=O)CCC2=O)cc1 23.1 µM, COc1ccccc1-c1noc(-c2ccc(NCc3ccco3)c([N+](=O)[O-])c2)n1 23.1 µM, O=C1/C(=C\c2cc([N+](=O)[O-])ccc2O)SC(=S)N1Cc1ccc(Cl)cc1 18.4 µM, CCOc1ccc(C2CC(c3c(O)c4ccccc4oc3=O)=NN2c2ccccc2)cc1OC (stereo not drawn) 14.6 µM

activity, negative = fluorescence increase, inactive:
O=C(NC12CC3CC(CC(C3)C1)C2)c1ccc([N+](=O)[O-])o1 -1.29%, CSc1nc(N)c(C#N)c(-c2ccccc2Cl)c1C#N -4.05%, COc1cccc(-c2cnc3c(NC=O)cc(-c4cc(OC)c(OC)c(OC)c4)cn23)c1 -0.111%, CCOC(=O)N1CCC(Nc2nc3ccccc3nc2NS(=O)(=O)c2ccc(Cl)cc2)CC1 0.827% [at 46.1 µM], O=C(CC1CC2CCC1C2)Nc1nc(-c2ccccn2)cs1 (stereo not drawn) 7.15% [at 46.1 µM], COc1ccc(/C=N/NC(=O)c2cccnc2)cc1COc1ccc(NC(C)=O)cc1 -13.1%, CCN1C/C(=C/c2cccc([N+](=O)[O-])c2)C(=O)/C(=C/c2cccc([N+](=O)[O-])c2)C1 -1.75%, Cc1ccc(Cn2nnc3c(=O)n(CC(=O)NCc4ccccc4)cnc32)cc1 -0.238%, COc1ccc(OC)c(NS(=O)(=O)c2ccc(Cl)s2)c1 -0.929%, Cc1ccc2oc(/N=C(\N)NC(=O)C(C)(C)C)nc2c1 -6.59% [at 46.1 µM], COc1ccccc1C1=NOC(COc2ccc3c(C)cc(=O)oc3c2)C1 (stereo not drawn) -2.24%, Cc1ccccc1NC(=O)c1sc2nc3c(c(-c4ccco4)c2c1N)CCC3 -13.1%, COc1cc(C2c3cc4c(cc3C(OC3OC5COC(c6cccs6)OC5C(O)C3O)C3COC(=O)C23)OCO4)cc(OC)c1O (stereo not drawn) -29.5%, CCOC(=O)c1[nH]c(C)c(C(=O)Nc2ccccc2C)c1C -1.23%, Cn1cccc1/C=C1\SC(=Nc2cccc(O)c2)NC1=O -6.02%, COc1ccc(-c2csc(-c3ccc(O)cc3)n2)cc1 0.669%, Cc1ccsc1/C=N\NC(=O)c1n[nH]c2c1CCC2 -28.6%, Clc1ccccc1Cn1c(/C=C/c2ccco2)nc2ccccc21 -3.73%, CC1(C(=O)NCc2ccccc2)Cc2c(-c3ccc(C(N)=O)cc3)ccnc2O1 (stereo not drawn) -2.29%, Cc1cc(OCC(=O)Nc2nnc(C3CC3)s2)ccc1Cl 1.84%, O=C(N/N=C/c1ccsc1)c1cc(-c2cccs2)nc2ccccc12 -2.5%, O=C(N/N=C/c1ccco1)c1cc(-c2ccncc2)nc2ccccc12 -8.06%, O=C1NC(=Nc2ccc(O)cc2)S/C1=C/c1ccco1 0.269%, CC(=O)/C(=C\N(C)C)Sc1ccc(Cl)cc1 1.16%, O=C1/C(=C/c2ccc([N+](=O)[O-])cc2)Oc2cc(O)ccc21 -11.4% [at 46.1 µM], Cc1cc(C)nc(Nc2nc(C(N)Cc3ccccc3)cs2)n1 (stereo not drawn) -0.643%, Cc1cc(C)n(S(=O)(=O)/C=C/c2ccccc2)n1 -1.06%, COc1ccc(-n2nnnc2-c2cccc(OC)c2)cc1 -9.47%, N#CC(C(=S)Nc1ccccc1)c1nc2ccccc2[nH]1 (stereo not drawn) -46.8% [at 46.1 µM], CCn1c(CNC(=O)C23CC4CC(CC(C4)C2)C3)nnc1SCC(=O)Nc1ccc(OC)cc1 -2.38% [at 46.1 µM], COc1ccc(NC(=O)c2cccc3ccccc23)cc1 -0.0498%, COc1ccccc1N=C(C)C1=C(O)CC(c2ccccc2)CC1=O (stereo not drawn) -7.64%, CSc1ccc(/C=N/NC(=O)c2ccccc2Cl)cc1 -7%, O=C(c1ccccn1)C1CCCN(Cc2cn[nH]c2-c2cc3ccccc3o2)C1 (stereo not drawn) -0.654%, CC(=O)Nc1cccc(-c2ccnc3c2CC(C(=O)Nc2ccc(Cl)cc2)O3)c1 (stereo not drawn) -16.3%, CCOc1ncccc1C(=O)NCc1ccc(OC)cc1 -0.568%, O=C1OCC2=C1C(c1ccc3c(c1)OCO3)c1cc3c(cc1O2)OCO3 (stereo not drawn) -11.2%, CCOc1ccc(C(C)=O)cc1COc1cccnc1[N+](=O)[O-] -3.29%, COc1ccc(/C=N/n2cc(-c3ccccc3)nc2N)cc1 -2.95%, COc1ccc(OC)c(Nc2ncnc3c2cnn3-c2cccc(Cl)c2)c1 -1.34% [at 46.1 µM], O=C(NNc1ncc(C(F)(F)F)cc1Cl)c1c(Cl)cccc1Cl -5.87%, O=C(COC(=O)c1ccc(NS(=O)(=O)c2cccs2)cc1)NCc1ccco1 -2.14%, COc1ccc(NC(=S)Nc2ncccc2C)c(OC)c1 0.453%, CN(Cc1cnn(Cc2ccccc2)c1)C(=O)c1cccc(S(=O)(=O)N2CCOCC2)c1 -3.86%, Cc1ccc(C(=O)NC(=C(Cl)Cl)S(=O)(=O)c2ccccc2)cc1 -9.1%, O=C(CSc1nc2ccccc2s1)c1cc2ccccc2o1 -7.76% [at 46.1 µM], COc1ccc(S(=O)(=O)NN(C)c2nc(C(F)(F)F)nc3ccccc23)cc1 1.47%, O=C1CC(c2cc(Br)ccc2F)c2cc3c(cc2N1)CCC3 (stereo not drawn) -3.71%, CO/N=C/c1ccc(OC)c(Oc2nc(OC)cc(OC)n2)c1 -8.03%, CC1=CC(C)(C)NC(=S)N1c1ccc2ccccc2c1 -1.3%, Cc1cc(SCC(=O)c2cccs2)nc2ccccc12 -1.59% [at 46.1 µM], O=S(=O)(Nc1nc2ccccc2nc1OCC(F)(F)F)c1cccs1 13.5% [at 46.1 µM], CCOc1cc(C)nc(NCc2ccccc2)n1 -13.7%, COc1cccc(C(=O)N/N=C/C(Br)=C/c2ccccc2)c1 -2.9%, COc1cc(CCC(=O)Nc2nnc(C)s2)cc(OC)c1OC -0.45%, O=C(c1cc(-c2ccncc2)nc2ccccc12)N1CCN(c2ccccn2)CC1 -7.38%, S=c1[nH]cnc2sc(-c3ccccc3)cc12 2.34% [at 46.1 µM], CN1CCN(c2ccc([N+](=O)[O-])cc2C(=O)c2ccc(Br)cc2)CC1 -8.13%, Cc1ccc(C(=O)NC2c3ccccc3-c3ccccc32)cc1 -6.92%, CCOc1cc(C#N)c(NC(=O)c2cccnc2)cc1OCC -0.835%
